Compounds with a hit are over-represented: about 3.8% of the library has one in this group of screens.
Mdm2-MdmX inh: human Mdm2/MdmX binding inhibition; O15151+Q00987; SaOS-2 split-luciferase Mdm2/MdmX complementation, luminescence; inhibition, % at 8 µM; 330,000 compounds, 3% hits; AID 485346;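 active means inhibition of at least 50% at 8 µM in the primary screen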
697 NFkB inh: inhibitors of the PMA/ionomycin-induced NF-kB reporter in 697 B cells; 697 B-cell NF-kB luciferase reporter, 16 h; inhibition, % at 4 µM; 330,000 compounds, 0.33% hits; in the data active means inhibition above about 35%
Beta apoptosis: blocks beta cell apoptosis. INS-1E cytokine-induced death, ATP luminescence, 48 h; percent of positive-control rescue, neutral wells zero. protection from apoptosis, % (test concentration not listed). 300,000 compounds, 0.8% hits. AID 435005;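 active means Every replicate reaches about 75%, or at least half do and their mean reaches it too, limit read from the data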;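 further: 0% = cytokine-treated negative control wells and 100% = positive control rescue; higher means more ATP so stronger rescue from cytokine killing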
Jurkat NFkB inh: inhibitors of the PMA/ionomycin-induced NF-kB reporter in Jurkat cells | inhibition, % at 4 µM | 330,000 compounds, 0.53% hits | PMA/ionomycin-induced NF-kB luciferase reporter, luminescence | AID 435003; in the data active means inhibition above about 50%
NTR1 agonist: activates human neurotensin receptor 1; NTR1-U2OS beta-arrestin-GFP spot imaging, agonist mode; AID 493036; activation, % at 20 µM; P30989; 330,000 compounds, 0.17% hits;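 active means activation at or above 40% of the spot to cytoplasm intensity ratio, with at least 20 cells analyzed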;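 further: 0% = DMSO without peptide and 100% = 100 nM NTR1 peptide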
Target sequence (P30989 whole entry, looked up): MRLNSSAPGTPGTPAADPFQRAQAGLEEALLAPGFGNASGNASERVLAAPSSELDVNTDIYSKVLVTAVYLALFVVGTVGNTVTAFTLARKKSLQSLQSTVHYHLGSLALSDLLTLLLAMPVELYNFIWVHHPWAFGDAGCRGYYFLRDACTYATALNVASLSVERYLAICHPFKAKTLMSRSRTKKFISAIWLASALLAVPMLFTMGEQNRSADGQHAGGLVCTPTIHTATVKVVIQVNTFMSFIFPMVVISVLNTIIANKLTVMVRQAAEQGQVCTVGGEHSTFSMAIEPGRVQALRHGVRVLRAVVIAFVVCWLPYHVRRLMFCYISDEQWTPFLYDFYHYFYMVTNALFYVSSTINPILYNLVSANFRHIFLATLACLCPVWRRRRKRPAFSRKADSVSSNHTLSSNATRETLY
Bfl-1 A1 inh: inhibitors of the anti-apoptotic protein A1, read as caspase activation; MEF A1-2A-BIM cells, Caspase-Glo 3/7 luminescence, 3 h; percent of clofoctol response, vehicle zero; caspase activation, % (concentration not given with the values); 330,000 compounds, 0.066% hits; AID 2462;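 active means over half of replicate activation scores above 10%, or exactly half above 10 with the replicate mean above 10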
697 NFkB conf: lowers PMA/ionomycin-induced NF-kB signal in 697 B cells. shares compounds with 697 NFkB inh. 697 B-cell NF-kB luciferase, 16 h. inhibition, % at 4 µM. 2,000 compounds, 35% hits. AID 449746; in the data active means inhibition mostly above about 28%, no sharp cut-off; inactive means mostly below about 22%
* hit, by the source's call; . = not tested or not shown.

SMILES	Mdm2-MdmX inh	697 NFkB inh	Beta apoptosis	Jurkat NFkB inh	NTR1 agonist	Bfl-1 A1 inh	697 NFkB conf
COc1ccc(OC)c(NC(=O)c2[nH]c(C)c(C(C)=O)c2C)c1	30	36*	2	-3	3	-1	33*
NNC(=O)COc1ccc(-c2nccc(-c3ccc(F)cc3)n2)cc1	-5	60*	-4	8	2	1	50*
COc1cc(/C=N/NC(=O)c2cccnc2)ccc1OC(=O)c1ccc([N+](=O)[O-])cc1	-11	24	0	-2	8	0	.
Cc1ccc(-c2csc(NCCn3c(-c4ccncc4)nc4ccccc43)n2)cc1	20	8	-1	16	10	0	.
O=C1/C(=C\c2ccccc2)CCc2c1[nH]c1ccccc21	-70	-218	3	12	3	0	.
COc1ccc(C(=O)N=c2sc3c(C)ccc(OC)c3n2C)cc1	-83	-299	6	-30	5	.	-337
COc1ccccc1/C=C1\SC(=S)N(CCC(=O)Nc2nnc(C)s2)C1=O	31	51*	2	10	4	1	29*
CN1CCN(C(=O)c2ccccc2N(Cc2ccccc2)S(=O)(=O)c2ccccc2)CC1	-4	40*	.	14	0	0	25*
COc1ccc(C)cc1NC(=O)CN1C(=O)COc2ccc(S(=O)(=O)N3CCC(C)CC3)cc21	21	-21	2	2	0	2	.
O=C1CCCN2N=C(SCC(=O)Nc3cccc(F)c3)SC2=N1	4	15	-5	-5	0	-1	.
CCN1CCCC1CNC(=O)c1ccc2c(c1)N(Cc1ccccc1F)C(=O)c1ccccc1S2(=O)=O (stereo not given)	20	-14	.	-15	3	.	.
O=C(Nc1cccc(-c2cn3ccccc3n2)c1)c1cnccn1	-31	-77	2	-16	1	1	.
CCOC(=O)c1[nH]c(COC(=O)c2ccccc2NC(=O)c2ccco2)c(C(=O)OCC)c1C	-33	21	6	-9	0	0	.
CCN(CC)CCOC(=O)c1ccc(NC(=O)CCCN2C(=O)S/C(=C/c3ccc(OC)cc3)C2=S)cc1	48	52*	-2	-13	15	-1	60*
N=c1c(C(=O)NC2CCCC2)cc2c(=O)n3ccccc3nc2n1CCN1CCOCC1	33	49*	-3	2	1	1	50*
Cc1ccc(NC(=S)Nc2ccc(S(=O)(=O)Nc3ncccn3)cc2)c(C)c1	-19	50*	4	-1	0	0	14
CO/N=C(\c1ccccc1)c1cccnc1	15	2	-9	-3	1	1	.
O=C(O)C1CCN(C(=O)CSc2nnc(-c3ccccc3)o2)CC1	-16	10	1	1	0	0	.
O=C(O)c1ccccc1NC(c1ccccc1)c1ccc(Cl)cc1 (stereo not given)	-4	-7	-1	4	4	-1	.
O=C(NCc1ccccc1Cl)c1cc([N+](=O)[O-])ccc1Cl	-1	23	3	1	4	1	.
CC(=O)C1=C(O)C(=O)N(c2ccc(O)cc2)C1c1cccc(F)c1 (stereo not given)	22	0	.	-18	0	0	.
Cc1cc(F)ccc1S(=O)(=O)NCC1CC2CCC1C2 (stereo not given)	3	-17	1	8	2	0	.
Cc1ccc(S(=O)(=O)n2ccc3c2CCCC3=O)cc1	37	14	-1	-2	0	0	.
CC1=NN(C(N)=S)C(=O)C1N=Nc1ccc(Br)cc1 (stereo not given)	-78	-314	.	-93	0	-7	-7
O=C(Nc1cc(Cl)ccc1Cl)c1ccc(-c2ccccc2)cc1	2	-17	1	-33	3	0	.
Cc1ccsc1-c1nc(-c2ccccc2)c(-c2ccccc2)[nH]1	12	-12	16	6	0	0	.
COC(=O)[C@@]12OC[C@]34[C@H]([C@@H](O)[C@@H]1O)[C@@]1(C)C(=O)C(O[C@@H]5OC(CO)[C@@H](O)[C@@H](O)[C@@H]5O)=C[C@@H](C)[C@@H]1C[C@H]3OC(=O)[C@H](OC(=O)/C=C(\C)C(C)(C)OC(C)=O)[C@@H]24 (stereo not given in full)	21	44*	3	28	0	1	80*

Compound activity as filed in PubChem BioAssay.
